# According to PubChem BioAssay:
# System: Wnt5a (protein binding on small-molecule microarray)
# Test: Wnt5a binders on small-molecule microarray, primary screen, biophysical, 635/667 nm fluorescence (AID 1142);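 further: fluorescence read at 667 nm with signal to noise per printed feature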
# Details: 635 nm fluorescence, higher = more signal
row,SMILES,composite z-score
1,C[N+](C)(C)CCCCNC(=O)[C@H]1C[C@H]2C(=O)N[C@@H](Cc3ccccc3)C(=O)N2[C@H]1c1ccc(O)cc1,0.134
2,[N-]=[N+]=NCc1ccccc1C[C@]1(C(=O)N2CCOCC2)N=C(c2ccc(OCCCO)cc2)O[C@H]1c1ccccc1N=[N+]=[N-],0.774
3,CC(=O)NCCCC[C@@H]1NC(=O)[C@@H]2C[C@H](C(=O)NCCCCN(C)C)[C@H](c3cccc(OCCO)c3)N2C1=O,-0.0339
4,COc1ccc(C(O)C2C=CC3C(=O)N(c4ccccc4)C(=O)C3N2Nc2ccc(C(C)C)cc2)cc1OCc1ccccc1 (stereo not given),0.409
5,[N-]=[N+]=Nc1ccccc1[C@H]1OC(c2ccc(OCCCO)cc2)=N[C@@]1(Cc1ccccc1)C(=O)O,0.0316
6,O=C(NCc1ccccc1)[C@@]1(Cc2ccccc2)N=C(c2ccc(OCCCO)cc2)O[C@H]1c1ccccc1,0.209
7,CCOC1=C2C(CN(S(=O)(=O)c3ccc(C)cc3)C2c2ccc(C)cc2)C2C(=O)N(c3ccccc3)C(=O)C2C1 (stereo not given),-0.069
8,CCOC(=O)C[C@H]1[C@H](OC(=O)c2ccc(C(=O)c3ccccc3)cc2)[C@@H](NC(=O)c2ccc(-c3ccccc3)cc2)c2cc(OCCCO)ccc2N1C(=O)c1ccccc1,0.0074
9,COCCOC(=O)N1C(=O)[C@@]2(c3cc(C#Cc4ccc(OC)cc4)ccc31)[C@H](c1ccc(O)cc1)N1[C@H](c3ccccc3)[C@H](c3ccccc3)OC(=O)[C@H]1[C@@H]2C(=O)NC[C@H](O)c1ccccc1,0.763
10,COc1ccc(C(=O)O[C@H]2CC[C@]3(C)C4=C(CCC3C2(C)C)[C@]2(C)CC[C@H]([C@H](C)CCCC(C)C)[C@@]2(C)CC4)cc1 (stereo not given in full),0.314
